MEP2 TOR yeast: modulators of MEP2-GFP levels in yeast, primary screen, S. cerevisiae, multiplex flow cytometry, MLPCN library | S. cerevisiae MEP2-GFP strain, 3 h; 100% = DMSO control level | GFP response vs DMSO, % at 10 µM | 330,000 compounds, 0.51% hits | AID 2016, 2009;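 active = GFP response versus DMSO above a set limit, roughly screen mean plus 3 SD, cut at about 180% in these data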;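 also: median GFP fluorescence of the barcode-gated MEP2-GFP cells per well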
AGP1 TOR yeast: modulators of AGP1-GFP expression in yeast TOR pathway, primary screen, cell-based, multiplex flow cytometry, S. cerevisiae, MLPCN library. 3 h; GFP as percent of DMSO wells. 320,000 compounds, 0.02% hits. AID 2066, 2009. GFP response vs DMSO, % at 10 µM;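 active = GFP response relative to DMSO above a set limit, near screen average plus 3 SD, cut at about 150% in these data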;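 also: median GFP channel fluorescence of the gated AGP1 strain per well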
Efflux pump mplx: inhibitors of Candida efflux pumps in yeast, primary screen, S. cerevisiae, Nile Red, multiplex; S. cerevisiae Candida pump triplex; 330,000 compounds, 0.44% hits; inhibition, % at 10 µM;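 active = plate passing quality check with inhibition over a set limit, or well fluorescence over plate mean plus 4 SD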;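 also: Nile Red retained in pooled yeast measured as flow cytometry median fluorescence; higher means more Nile Red kept so more efflux inhibition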
LAP4-GFP MLPCN: modulators of LAP4-GFP expression in yeast, primary screen, S. cerevisiae, multiplex flow cytometry, MLPCN library. 3 h; median GFP as percent of DMSO wells. GFP response vs DMSO, % at 10 µM. 320,000 compounds, 0.34% hits. AID 2023, 2009;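 active = GFP response vs DMSO above a set limit, about the screen mean plus 3 SD, cut at about 150% in these data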
RPL19A TOR yeast: RPL19A-GFP expression modulators in yeast, primary screen, cell-based, S. cerevisiae, multiplex flow cytometry, MLPCN | 330,000 compounds, 0.3% hits | S. cerevisiae RPL19A-GFP strain, 3 h; active compounds read low | percent response vs DMSO, % at 10 µM;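 active = percent response vs DMSO below 50%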;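 also: median channel GFP fluorescence of the barcoded RPL19A-GFP strain; lower means less RPL19A-GFP as with rapamycin TOR inhibition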
CIT2-GFP yeast: modulators of CIT2-GFP expression in yeast, primary screen, S. cerevisiae, GFP fusion, multiplex flow cytometry, MLPCN library | S. cerevisiae CIT2-GFP strain, 3 h; 100 means same as DMSO wells | GFP response vs DMSO, % at 10 µM | 320,000 compounds, 0.065% hits;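 active = GFP response relative to DMSO above a set limit, near the screen mean plus 3 SD, cut at about 150% in these data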;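 also: ratio of well median GFP fluorescence to mean of DMSO wells on the plate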
Yeast cmpd fluor: compound fluorescence in yeast efflux pump counter-screen. shares compounds with Efflux pump mplx. S. cerevisiae AD/pABC3, flow cytometry. fluorescence ratio to DMSO, % at 10 µM. 1,700 compounds, 4% hits. AID 588517;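 active = fluorescence ratio to DMSO above its plate's cutoff, the plate mean ratio plus 5 SD, cut at about 210% in these data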;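 also: unstained yeast with no Nile Red so the signal is compound autofluorescence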
CaMdr1 efflux inh: inhibitors of Candida albicans Mdr1 efflux, confirmation, flow cytometry, singleplex, Cherry Pick1 set | inhibition, % at 10 µM | S. cerevisiae AD/CaMDR1, Nile Red efflux | 1,700 compounds, 1% hits | shares compounds with Efflux pump mplx; in the data active = inhibition above about 26%;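 also: higher means more Nile Red retained so more efflux inhibition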
CaCdr2 efflux inh: inhibitors of Candida albicans Cdr2 efflux pump, confirmation, S. cerevisiae AD/CaCDR2, flow cytometry, cherry pick 1, singleplex | shares compounds with Efflux pump mplx | Nile Red retention | Nile Red retention ratio vs DMSO, % at 10 µM | 1,700 compounds, 4% hits | AID 588520, 2011; in the data active = Nile Red retention ratio vs DMSO above about 190%;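 also: higher ratio means more blocking of Cdr2 efflux of the dye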
Cdr1 pump inh: inhibitors of Candida albicans Cdr1 efflux pump, confirmation, S. cerevisiae AD/CaCDR1, flow cytometry, cherry pick 1, singleplex | shares compounds with Efflux pump mplx | Nile Red efflux | inhibition, % at 10 µM | 1,700 compounds, 1% hits | AID 588522, 2011;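 active = inhibition above the screen-wide mean plus twice its standard deviation, cut at about 32% in these data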
A number is an active result; n = inactive; x = not tested or not shown; + = active, no number. Rows were chosen to be rich in hits. Some 1.3% of all compounds tested hit in one or more screens of this group.

SMILES	MEP2 TOR yeast	AGP1 TOR yeast	Efflux pump mplx	LAP4-GFP MLPCN	RPL19A TOR yeast	CIT2-GFP yeast	Yeast cmpd fluor	CaMdr1 efflux inh	CaCdr2 efflux inh	Cdr1 pump inh
CNc1nc2[nH]c(=O)c3c(c2s1)OC(N)=C(C#N)C3c1ccccc1 (stereo not given)	n	n	9.7	n	n	n	n	n	n	n
CCOc1cc(/C=N/NC(=O)C(=O)NCc2cccnc2)ccc1O	n	n	n	n	n	n	x	x	x	x
CC(CNS(=O)(=O)c1ccccc1)Sc1nncn1C (stereo not given)	n	n	n	n	n	n	x	x	x	x
Cc1ccc(S(=O)(=O)n2c3ccc(F)cc3c3nc(C)sc32)cc1	n	n	n	n	n	n	x	x	x	x
Cc1cc(C(=O)NCCc2ccc(S(N)(=O)=O)cc2)c(C)o1	n	n	n	n	n	n	x	x	x	x
COC(=O)c1ccc(OCC(=O)N2CCCc3ccccc32)cc1	n	n	2.8	n	n	n	n	n	n	n
OCC[n+]1ccc(/C=C/c2c[nH]c3ccccc23)cc1	n	n	2.5	n	n	n	429.4	n	n	n
Cc1cc(S(=O)(=O)N2CCOCC2)ccc1OCC(=O)Nc1ccc(Br)cc1F	n	n	0.9	n	n	n	n	n	n	n
CC(C)N1C(=O)S/C(=C/c2ccccc2OCc2ccc(C(=O)O)cc2)C1=O	n	n	n	n	n	n	x	x	x	x
COC(=O)CNC(=O)COC(=O)C(Cc1ccccc1)NC(=O)c1ccco1 (stereo not given)	n	n	n	n	n	n	x	x	x	x
CCOC(=O)c1oc2c(c1C)C(=O)CCC2	n	n	6.7	n	n	n	n	n	n	n
COc1ccc2[nH]c(C(=O)O)c(CCNC(C)=O)c2c1	n	n	n	n	n	n	x	x	x	x
CC(=O)Nc1ccc(NC(=O)C(C)OC(=O)CSc2ccc(Br)cc2C)cc1 (stereo not given)	n	n	n	n	n	n	x	x	x	x
Cc1cc(C)cc(N(C(=O)Cn2nnc(-c3ccccc3)n2)C(C(=O)NC2CCCCC2)c2ccccn2)c1 (stereo not given)	n	n	6.4	n	n	n	n	n	n	n
Cc1cc(OCC(=O)NCc2ccncc2)c2c(C)cc(=O)oc2c1	n	n	n	n	n	n	x	x	x	x
COc1ccccc1/C=C/C1=NC(=C\C=C/c2ccccc2)/C(=O)O1	n	n	5.2	n	n	n	n	n	n	n
CC(C(=O)N1CCc2ccccc21)N1CCN(S(=O)(=O)c2ccc(C(F)(F)F)cc2)CC1 (stereo not given)	n	n	0.7	n	n	n	n	n	n	n
CC(C)(C)c1ccc(-n2ncc3c2CCCC3NC(=O)c2cnccn2)cc1 (stereo not given)	n	n	0.5	n	n	n	n	n	n	n
COc1cc(/C=C/C(=O)O)ccc1O	n	n	n	n	n	n	x	x	x	x
Cc1ccc(C(C)(C)C)cc1S(=O)(=O)N1CCC(C(=O)N2CCN(c3ccc(O)cc3)CC2)CC1	n	n	0.8	n	n	n	n	n	n	n
COc1ccc(C(=O)NCCc2c[nH]c3ccccc23)cc1[N+](=O)[O-]	n	n	n	n	n	n	x	x	x	x
COCCNC(=O)CN(C(=O)CCC(=O)Nc1ccccn1)c1cc(C)ccc1C	n	n	n	n	n	n	x	x	x	x
CCOCCCNC(=O)/C(C#N)=C/c1ccc([N+](=O)[O-])o1	+	n	0.9	488	n	n	n	n	n	n
CCOC(=O)c1nc(Nc2ccccc2C)c2ccccc2n1	n	n	0.9	n	n	n	n	n	n	n
Cc1ccc2nc3nc(NCC4CCCO4)c(C(=O)NC4CCCCC4)cc3c(=O)n2c1 (stereo not given)	n	n	n	n	n	n	x	x	x	x
SMILES	MEP2 TOR yeast	AGP1 TOR yeast	Efflux pump mplx	LAP4-GFP MLPCN	RPL19A TOR yeast	CIT2-GFP yeast	Yeast cmpd fluor	CaMdr1 efflux inh	CaCdr2 efflux inh	Cdr1 pump inh
COc1ccc(-c2cc(N3C(=O)Nc4ccccc4N3O)n[nH]2)cc1	n	n	6.5	n	n	n	n	n	n	n
NS(=O)(=O)c1ccc(CNC(=O)C(Cc2ccccc2)NS(=O)(=O)c2ccccc2F)cc1 (stereo not given)	n	n	n	n	n	n	x	x	x	x
COCCN(C(=O)CCC(=O)Nc1cc(C)on1)C(C(=O)NC(C)(C)C)c1ccc(OC)cc1 (stereo not given)	n	n	n	n	n	n	n	n	n	n
Cc1ccc(-c2nc(CSCC(=O)N3CCN(c4ccccn4)CC3)c(C)o2)cc1	n	n	n	n	n	n	x	x	x	x
Cc1nnc(NC(=O)c2sc3nc(-c4cccs4)cc(C(F)(F)F)c3c2N)s1	n	n	1.3	n	n	n	n	n	n	n
Brc1ccc(-c2csc(NC3=NCCCCC3)n2)cc1	n	n	7.6	n	n	n	n	n	n	n
N#C/C(=C/c1ccc(CNC(=O)C(=O)Nc2cc(Cl)cc(Cl)c2)o1)C(=O)NCc1cccnc1	n	n	8.2	n	n	n	n	n	n	n
Cc1ccc(C)n1-c1ccc(N2CCOCC2)nc1	n	n	12.0	n	x	n	n	n	n	n
Cc1ccc(Cn2nnc3c(=O)[nH]c(C4CCN(S(=O)(=O)c5ccc(C)cc5)CC4)nc32)cc1	n	n	n	n	n	n	n	n	n	n
CS(=O)(=O)c1ccc(C(=O)OCC(=O)NC2CCS(=O)(=O)C2)cc1[N+](=O)[O-] (stereo not given)	n	n	n	n	n	n	x	x	x	x
COc1ccc(CNC(=O)C(=O)NCC2OCCN2S(=O)(=O)c2ccc(C)cc2)cc1 (stereo not given)	n	n	n	n	n	n	n	n	n	n
CCCCn1c(=N)n(CC(O)COc2ccc(C)cc2)c2ccccc21 (stereo not given)	n	n	1.2	n	n	n	n	n	n	n
